For 44 molecules, activity results are on record in PubChem BioAssay.

In test [1] the target is Tumor necrosis factor receptor superfamily member 10B (Homo sapiens) (UniProt O14763). The experiment in a line: viability loss of caspase-8 NB7 cells with TRAIL – with/without TRAIL, luminescence panel, confirmation (AID 651596). The conditions noted are these: NB7 neuroblastoma + caspase-8, TRAIL sensitization, NB7 Caspase-8, with TRAIL, mean of runs, at 10 µM, stronger effect = higher value.

Experiment in test [2]: as above
The conditions noted are these: NB7 neuroblastoma + caspase-8, without TRAIL, NB7 Caspase-8, without TRAIL, mean of runs, at 10 µM.

Sequence of Tumor necrosis factor receptor superfamily member 10B (Homo sapiens) (O14763 whole entry, looked up): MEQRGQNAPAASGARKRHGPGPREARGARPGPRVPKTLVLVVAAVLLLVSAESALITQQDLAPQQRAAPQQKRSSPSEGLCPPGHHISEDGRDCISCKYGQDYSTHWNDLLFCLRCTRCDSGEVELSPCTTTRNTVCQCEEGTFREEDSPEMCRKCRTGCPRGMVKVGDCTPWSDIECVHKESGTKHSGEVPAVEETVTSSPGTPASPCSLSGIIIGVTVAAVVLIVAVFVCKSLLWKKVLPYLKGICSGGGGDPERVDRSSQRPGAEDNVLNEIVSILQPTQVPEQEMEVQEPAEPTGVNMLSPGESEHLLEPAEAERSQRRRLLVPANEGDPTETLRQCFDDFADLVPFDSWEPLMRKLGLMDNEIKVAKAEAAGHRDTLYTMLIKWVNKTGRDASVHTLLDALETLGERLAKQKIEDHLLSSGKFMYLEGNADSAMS

Take `COc1ccccc1NC(CC(=O)c1ccccc1)C(=O)OCC(=O)c1ccc(C)cc1` (stereo not drawn): the figures for the activity in test [1] and in test [2] were 65% and 69%, respectively.

Regarding `Oc1ccc(-c2nc3ccccc3s2)cc1`, the activity in test [1] was 47.5%; in test [2] it was 47.9%.

`Cc1cc(C)nc(Nc2nc(-c3ccccc3)cs2)n1`: the activity in test [1] worked out at 72.5%; in test [2], 71.3%.

In the case of `CCOC(=O)NC(=O)CSc1nc(C)cc(C)c1C#N`, the figures for the activity in test [1] and in test [2] were 71% and 61.4%, respectively.

Take `Cc1nc(-c2ccc(NC(=O)CC(C)C)cc2)cs1`: the activity in test [1] worked out at 51.7%; in test [2] it was 55.5%.

Turning to `CC(C)(C)c1ccc(C(=O)Nc2cnccn2)cc1`, the activity was found to be 78.5% in test [1] and 82.2% in test [2].

`COc1ccc(C2c3ccc4ccccc4c3Oc3ncn(CCCN(C)C)c(=N)c32)cc1` (stereo not drawn): the results for the activity in test [1] and in test [2] were 24.2% and 76.8%, respectively.

In the case of `CCN(CC)c1ccc(NC(=O)c2ccco2)cc1`, the activity in test [1] was found to be 53.6%; in test [2], 50.3%.

Take `CCCCCCCCCCn1ccc(=N)cc1`: the activity is 84% in test [1] and 68.3% in test [2].

Consider `Cc1cccnc1NC(=S)NC(=O)c1cccs1`, for which the figures for the activity in test [1] and in test [2] were 73.2% and 66.8%, respectively.

Regarding `COc1ccc(C(=O)Nc2ccc3[nH]ccc3c2)cc1`, the activity in test [1] is 95.1%; in test [2], 95.3%.

For the molecule `FC(F)(F)c1cc(Cl)c2nc(-c3ccccc3)cn2c1`, the results for the activity in test [1] and in test [2] were 65% and 76.1%, respectively.

Turning to `O=C(CC1SC(=O)N(Cc2cccc3ccccc23)C1=O)Nc1nccs1` (stereo not drawn), the activity in test [1] was determined as 33%; in test [2], 74.3%.

Consider `O=C(NCCc1ccccc1)C(c1cccs1)N(C(=O)CCl)c1ccc(Cl)cc1` (stereo not drawn), for which the activity in test [1] and in test [2] was 99.5% each time.

In the case of `CCCc1cc(=O)[nH]c(SCC(=O)Nc2sc(C(N)=O)c(C)c2C(=O)OCCOC)n1`, the activity in test [1] was found to be 84.6%; in test [2], 86.4%.

As for `O=C(Nc1cnn(C23CC4CC(CC(C4)C2)C3)c1)c1cnn2c(C(F)(F)F)cc(-c3ccco3)nc12`, the activity in test [1] amounted to 76.4%; in test [2], 70.3%.

As to `Cn1c(-c2ccccc2F)cc2onc(-c3ccccc3)c2c1=O`, the activity in test [1] came out at 63%; in test [2], 65.1%.

For `Nc1nc(CCl)nc(Nc2ccc3ccccc3c2)n1`, the values for the activity in test [1] and in test [2] were 99.1% and 97.8%, respectively.

In the case of `CC(C)n1c(/C=C/c2ccccc2)nc2ccccc21`, the activity in test [1] came out at 63.2%; in test [2], 69.3%.

Take `O=C(Nc1ccc2c(c1)OCO2)N1CCN(Cc2ccco2)CC1`: the figures for the activity in test [1] and in test [2] were 78.8% and 75.2%, respectively.

Consider `COc1ccccc1C/C(N)=N/OC(=O)c1cccc([N+](=O)[O-])c1`, for which the activity in test [1] came to 89.8%; in test [2], 69.6%.

As to `CCc1cc2c(=O)c(-c3cnn(-c4ccccc4)c3)c(C)oc2cc1OCC(=O)Nc1ccc(F)c(F)c1`, the activity in test [1] was 37.2%; in test [2], 26.4%.

In the case of `O=C1c2cccc3c([N+](=O)[O-])ccc(c23)C(=O)N1c1ccccn1`, the results for the activity in test [1] and in test [2] were 91.4% and 99.4%, respectively.

Consider `COc1cc(NCCCCC(C)N)c2nccc(C)c2c1` (stereo not drawn), for which the figures for the activity in test [1] and in test [2] were 38% and 45.6%, respectively.

As to `O=C(NC1=NCCS1)c1cccs1`, the activity in test [1] was -8.57%; in test [2], -38%.

As for `CN1CC(=O)N2C(c3ccc(Cl)cc3)c3[nH]c4ccccc4c3C[C@H]2C1=O` (stereo partly drawn), the activity in test [1] is 94.7%; in test [2], 92.8%.

For the molecule `COCCCNc1ccn2nc(-c3ccccc3)cc2n1`, the activity is 50.1% in test [1] and 35.5% in test [2].

As to `Cc1ccc(-c2cc3nc4c(c(=O)n3[nH]2)CCCC4)cc1`, the activity in test [1] was 55.2%; in test [2], 54.7%.

As to `CCN(CC)S(=O)(=O)c1cccc(NC(=O)Nc2cccc(C(F)(F)F)c2)c1`, the activity in test [1] is 78.2%; in test [2], 53%.

Turning to `CC1(C)N=C(N)N=C(N)N1c1ccccc1`, the figures for the activity in test [1] and in test [2] were 83.4% and 87.2%, respectively.

Consider `CN(C)c1ccc(C(=O)Nc2nc3c(s2)CCCC3)cc1`, for which the activity turned out to be 51.9% in test [1] and 48.6% in test [2].

In the case of `Oc1ccc(-c2nnc(SCC3CCCCC3)o2)cc1`, the activity in test [1] was 70.1%; in test [2] it was 84.3%.

In the case of `N/C(=N\OC(=O)c1ccc(Cl)cc1)c1ccc(Cl)cc1`, the activity in test [1] was 92.4%; in test [2], 76.8%.

`O=C(COC(=O)c1ccccc1C(=O)c1ccc(Cl)c([N+](=O)[O-])c1)NC1CC1`: the activity in test [1] turned out to be 98.7%; in test [2], 99.3%.

As to `CC(C)(C)OC(=O)NCc1ccc(NC(=O)c2nc[nH]c2C(=O)NCCCNC(=O)c2[nH]cnc2C(=O)Nc2ccc(CNC(=O)OC(C)(C)C)cc2)cc1`, the activity in test [1] is 87.7%; in test [2], 69.1%.

Take `O=C(N/N=C/c1cccc(O)c1)c1ccc2c(c1)OCCO2`: the activity in test [1] stood at 93.8%; in test [2] it was 90.7%.

Take `C/C(=N\NC(=O)c1ccccc1F)c1cccc(NC(=O)c2ccc(C)cc2)c1`: the activity in test [1] was 59.8%; in test [2], 71.5%.

Turning to `Cc1ccc2nc(NC(=O)c3ccccc3F)sc2c1`, the activity is 67.5% in test [1] and 64% in test [2].

On to `COc1cc(/C=N/NC(=O)COc2ccc(C)cc2)ccc1OC(=O)c1cccs1`, for which the activity in test [1] was determined as 58.4%; in test [2], 48.5%.

Regarding `COc1ccc(OC)c(NC(=O)c2cc(-c3cc(Cl)ccc3O)n[nH]2)c1`, the activity was 33.7% in test [1] and 34.1% in test [2].

Regarding `O=C(N/N=C/c1cc(Br)cs1)c1ccc2c(c1)OCCO2`, the activity stood at 78.8% in test [1] and 77.9% in test [2].

In the case of `COc1ccc(S(=O)(=O)N2CCC(C(=O)NCCC3=CCCCC3)CC2)cc1C`, the activity in test [1] is 13.8%; in test [2], 22.2%.

Take `O=c1c2ccccc2oc2ccc(C#CC3(O)CCCCC3)cc12`: the activity in test [1] stood at 86.2%; in test [2], 84.8%.

`Cc1nn(-c2ccccc2)c(Cl)c1CN(C(=O)CCl)c1ccc(Cl)cc1`: the values for the activity in test [1] and in test [2] were 99.3% and 99.6%, respectively.
